Compound activity from PubChem BioAssay.
This is a sample that favours compounds with a hit; in the whole collection about 3.2% have one here.
GBA activity: human lysosomal glucosylceramidase modulation; AID 360; 48,000 tested, 1.1% active; purified enzyme, resorufin glucoside fluorescence (screen aimed at inhibitors), 20 min; Potency, µM; in the data active = potency below about 15 µM; inconclusive = mostly about 16 µM to 33 µM;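 note: the screen sought inhibitors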
Target sequence (P04062 whole entry, looked up): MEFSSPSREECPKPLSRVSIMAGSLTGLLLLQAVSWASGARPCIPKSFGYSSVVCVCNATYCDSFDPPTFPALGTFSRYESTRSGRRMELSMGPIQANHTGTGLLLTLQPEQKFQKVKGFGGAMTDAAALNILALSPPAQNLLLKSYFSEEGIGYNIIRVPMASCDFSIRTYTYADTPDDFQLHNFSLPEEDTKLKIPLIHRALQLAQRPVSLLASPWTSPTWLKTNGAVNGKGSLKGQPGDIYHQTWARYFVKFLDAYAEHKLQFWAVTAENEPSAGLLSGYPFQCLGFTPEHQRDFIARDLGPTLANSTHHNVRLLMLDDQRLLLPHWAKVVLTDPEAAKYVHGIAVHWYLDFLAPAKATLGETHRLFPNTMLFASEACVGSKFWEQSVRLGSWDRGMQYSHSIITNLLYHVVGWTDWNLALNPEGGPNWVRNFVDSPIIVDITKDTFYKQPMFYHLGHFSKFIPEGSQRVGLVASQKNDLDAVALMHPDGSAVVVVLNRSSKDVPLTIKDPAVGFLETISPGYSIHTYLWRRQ
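Compounds titrated against 0.2 nM normal enzyme, 30 uM resorufin beta-D-glucopyranoside substrate, citrate/phosphate buffer with taurocholate and tween-20, pH 5.9. Reaction ran 20 min at room temperature; fluorescence (Ex 548/Em 600) gave AC50.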
Luciferase inh: firefly luciferase inhibition; P08659; purified firefly luciferase, luminescence, 8 min; Potency, µM (top dose mostly 57.1 µM), for the others: at the top dose activity change, negative = inhibition, actives largely listed as inhibitors; 72,000 tested, 2.2% active; active = well fitted inhibition curve with a large enough effect; inconclusive = small, poorly fitted or top-dose-only effect; note: % is set by controls: 0 for no effect and ±100 for the full control effect; nearly all actives have a fitted effect of over 40% in size
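Substrate buffer containing 10 uM ATP (pH 7.2 imidazole, Mg2+, KCl, detergent, BSA) is dispensed, compound pinned in, then luciferase/luciferin detector mix added. After 8 min at ambient temperature, light output is measured.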
Bst PK mod: alters activity of Bacillus stearothermophilus pyruvate kinase. 51,000 tested, 1.2% active. purified pyruvate kinase, luminescence ATP production; ribose 5-phosphate activator present at AC10. AID 361. Potency, µM; in the data active = potency below about 11 µM; inconclusive = mostly about 12 µM to 25 µM;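 the screen sought inhibitors and activators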;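 note: scaled between full activation by ribose 5 phosphate and full inhibition by luteolin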
An asterisk follows results filed as active; i = inactive; ? = inconclusive; . = no result given; ! = not active in a repeat; [ ] = another dose, or the depositor's remark. Potency is the fitted concentration of half-maximal effect.

SMILES	GBA activity	Luciferase inh	Bst PK mod
c1coc(-c2nnc(-c3ccc4c(c3)OCO4)o2)c1	.	10µM*	.
O=c1c(-c2ccc(O)cc2)coc2cc(O)ccc12	.	10µM*!	.
COc1ccc2[nH]cc(CCNc3ncnc4ccc(-c5ccoc5)cc34)c2c1	.	0%[2.29 µM]	.
COC(=O)C/C=C\[C@@H](C)[C@@H](/C=N\O[C@@H](C)CN1CCCc2nc(C)c(C)cc21)NS(=O)(=O)c1ccc(C)cc1	.	0%[11.4 µM]	.
Cc1cc(C(=O)O)ccc1[C@H](N)C(=O)O	.	0%	.
Cn1nnnc1Sc1nc(-c2cccnc2)nc2ccccc12	>77	1%	>57
CCN(c1cccc(C)c1)S(=O)(=O)c1ccc2[nH]c(=O)c(=O)[nH]c2c1	7.4*	0%	>57
c1cc(CSSCc2ccncc2)ccn1	.	0%[11.4 µM]	.
C#CCCCO/N=C1/C[C@@H](O)[C@@H](O)[C@@H]2[C@@H]3C(=O)N(Cc4ccccc4)C(=O)[C@H]3CC[C@@H]12	.	0%[11.4 µM]	.
COc1ccc(OC)c2[nH]c(=O)c(CCNC(=O)c3ccc(S(=O)(=O)N(C)C)cc3)cc12	>77	-1%	>57
c1ccc(-c2nn3c(Cn4nnc5ccccc54)nnc3s2)cc1	>77	-1%	>57
Cn1c(NCc2ccco2)nc2c1c(=O)n(Cc1ccc(Cl)c(Cl)c1)c(=O)n2C	.	2%[25.5 µM]	1.9*
Nc1nc(N2CCOCC2)nc2ccccc12	.	-1%	.
COc1ccc(-c2nc3cnc(N(C)C)nc3n(C)c2=O)cc1	.	-8%[11.4 µM]	.
Cc1ccc2nc(-c3ccc4c(c3)OCCO4)cc(C(=O)O)c2c1	>77	13µM*	?
Cc1cc2c(C)nc(-c3ccccc3)nc2o1	>77	1%	>57
COCCNC(=O)c1sc2nc(-c3ccccc3)cn2c1C	>77	-14%	.
CCOC(=O)c1[nH]c2cc3c(cc2c1NC(=O)CN1CC(C)CC(C)C1)OCO3 (stereo not drawn)	.	-1%[25.5 µM]	3.5*
S=C(Nc1ccc2c(c1)Cc1ccccc1-2)Nc1ccc2c(c1)Cc1ccccc1-2	.	1%[11.4 µM]	.
C(=Nc1ccc2c(c1)Cc1ccccc1-2)c1ccccn1	.	-2%[11.4 µM]	.
c1ccc(CCc2cccnc2)nc1	.	-4%[11.4 µM]	.
CC(C)C(=O)Nc1ccc2c(c1)nc1n2CCSC1	.	-7%	>57
O=C(Nc1ccccc1O)c1ccc(Cl)cc1	.	16µM*	.
O=C(NCC1CCCO1)c1cccs1 (stereo not drawn)	.	0%	.
Oc1ccc(-c2nc3ccccn3c2NCc2ccc3c(c2)OCO3)cc1	0.89*	-7%	.
SMILES	GBA activity	Luciferase inh	Bst PK mod
CCS(=O)(=O)N1CCC(C(=O)Nc2cc(Cl)ccc2O)CC1	14*	-2%	>57
CCOc1ccc(C(=O)Nc2cccc(-c3nc4cccnc4o3)c2)cc1Cl	>77	-14%	>57
O=C(O)c1ccccc1-c1ccccc1C(=O)Nc1ccc2c(c1)Cc1cc(F)ccc1-2	.	-1%[11.4 µM]	.
CC1=N[C@@](C)(COC(=O)[C@]2(C)N[C@](C)(CO)CO2)COC1=O	.	3%[11.4 µM]	.
CCOC(=O)N/C(N)=N/c1nc2ccccc2s1	.	13µM*	.
CCCc1cc(C(=O)Nc2cccc(C(C)=O)c2)no1	.	-14%	.
OC(c1ccc2c(c1)OCO2)c1nccc2ccccc12 (stereo not drawn)	.	6%	.
CCN1CCN(/C=N/c2nc3c(s2)CCCC3)CC1	>77	13µM*	?
COc1ccccc1-c1noc(-c2ccco2)n1	>77	20µM*	.
N[C@@](CCc1ccccc1)(C(=O)O)c1ccccc1	.	2%[11.4 µM]	.
NC[C@@H]1O[C@H](O[C@@H]2[C@H](O[C@@H]3O[C@H](CO)[C@@H](O)[C@@H]3O)[C@@H](O)[C@@H](N)C[C@H]2N)[C@@H](N)[C@H](O)[C@@H]1O	.	0%[25.5 µM]	.
O=C(Cc1cccs1)N1CCN(c2ccccn2)CC1	.	5%	.
CCN1C(=O)[C@H]2[C@H]3[C@H](O)[C@H](O)C/C(=N/O[C@@H](C)c4cc(-c5c(C)cc(C)cc5C)no4)[C@@H]3CC[C@@H]2C1=O	.	-1%[11.4 µM]	.
Clc1ccc(OCc2nc(-c3ccncc3)no2)c(Br)c1	.	7.9µM*	.
CC(C)CN1C(=O)c2ccc(C(=O)Nc3ccncc3)cc2C1=O	?	-2%	>57
CCCCNc1c(C(=O)OCC)c(C)nc2c1cnn2CC	.	2%	.
CCN(CC)c1ccc(-c2nn3c(-c4cccnc4)nnc3s2)cc1	.	-3%[25.5 µM]	5.2*
COCCN(CCOC)S(=O)(=O)c1ccc(C(=O)Nc2nnc(C)o2)cc1	>77	0%	>57
CNC(=O)CCc1nc(-c2ccc(C(C)(C)C)cc2)no1	>77	13µM*	?
